# Laboratory results as given in PubChem BioAssay (Tox21).
# Several values for one entry are separate records, joined by “and”; a condition that tells them apart may be missing. Equal entries are not always repeated. Records with an inconclusive call do not appear. Unmarked numbers belong to inactive results. The call rests on the fitted dose curve; in most records, active means well fitted activation curve with a large enough effect in the repeat runs; inconclusive means weak or mixed curves; inactive means no such curve, though single readings can be large or run the other way.
# Target: Nuclear receptor subfamily 1 group I member 2 (Rattus norvegicus) (UniProt Q9R1A7)
# Test: Rat pregnane X receptor (rPXR) activation by small molecules, qHTS assay (AID 1346983); further: nearly all actives have a fitted effect of over 20% in size
# Conditions: rPXR luciferase reporter cells, One-Glo luminescence, 24 h; max activation: active compounds read high
# Method in brief: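 Cell-based rPXR activation assay: rPXR cells, 2,000 per well, rested 5hr at 37 C, then exposed to compounds in DMSO for 24 hr at 37 C. Luciferase activity read by One-Glo luminescence after 30 min at room temperature.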
# On the % scale 0 is the no-effect control and ±100 the full control effect.
# Nuclear receptor subfamily 1 group I member 2 (Rattus norvegicus), sequence (Q9R1A7 whole entry, looked up): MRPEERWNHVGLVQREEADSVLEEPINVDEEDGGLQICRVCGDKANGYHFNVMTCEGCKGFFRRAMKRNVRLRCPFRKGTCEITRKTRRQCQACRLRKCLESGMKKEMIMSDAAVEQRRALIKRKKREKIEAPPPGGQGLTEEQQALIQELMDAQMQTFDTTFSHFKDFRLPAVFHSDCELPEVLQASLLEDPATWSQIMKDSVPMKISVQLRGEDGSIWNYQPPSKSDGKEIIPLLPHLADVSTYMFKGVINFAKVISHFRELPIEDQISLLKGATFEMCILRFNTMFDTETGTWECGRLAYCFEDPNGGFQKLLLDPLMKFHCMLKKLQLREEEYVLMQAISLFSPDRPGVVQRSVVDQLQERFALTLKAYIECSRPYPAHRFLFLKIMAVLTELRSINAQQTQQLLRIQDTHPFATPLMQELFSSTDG
row,SMILES,max activation
1,c1ccc2c(c1)OCC(CN1CCCCC1)O2 (stereo not given),-3.94%
2,C[Se]CC[C@H](N)C(=O)O,-6.85%
3,CN(Cc1ccccc1)Cc1ccccc1,-2.9%
4,O=C1CC[C@@H](C(=O)N[C@H]2C[C@@H]2c2ccccc2)N1,-3.97%
5,FC(F)(F)COCC(F)(F)F,-3.1%
6,NC[C@H]1O[C@H](O[C@H]2[C@H](O)[C@@H](O[C@H]3O[C@H](CO)[C@@H](O)[C@H](N)[C@H]3O)[C@H](N)C[C@@H]2N)[C@H](N)C[C@@H]1O,7.07%
7,CC[C@H]1OC(=O)C[C@@H](O)[C@H](C)[C@@H](O[C@@H]2O[C@H](C)[C@@H](O)[C@H](N(C)C)[C@H]2O)[C@@H](CCN2C[C@H](C)C[C@H](C)C2)C[C@@H](C)C(=O)/C=C/C(C)=C/[C@@H]1CO[C@@H]1O[C@H](C)[C@@H](O)[C@@H](OC)[C@H]1OC,-0.718%
8,C=CC[N+]1([C@H]2C[C@H]3[C@@H]4CC[C@H]5C[C@H](O)[C@@H](N6CCOCC6)C[C@]5(C)[C@H]4CC[C@]3(C)[C@H]2OC(C)=O)CCCC1,-2.81%
9,c1ccc(-n2cnnn2)cc1,-5.33%
10,NC(=O)c1cc[n+](CC2=C(C(=O)O)N3C(=O)[C@@H](NC(=O)C(c4ccccc4)S(=O)(=O)[O-])[C@H]3SC2)cc1 (stereo not given in full),-2.77%
11,N#Cc1c(N(CC(=O)O)CC(=O)O)sc(C(=O)O)c1CC(=O)O,-5.61%
12,CN1C(=O)C[C@@H](C(=O)N[C@@H](Cc2cnc[nH]2)C(=O)N2CCC[C@H]2C(N)=O)NC1=O,-0.675%
13,C[N+]1(CCCCC[N+]2(C)CCCC2)CCCC1,-2.61%
14,COC(=O)C(CN)c1c[nH]c2ccc(OC)cc12 (stereo not given),-1.11%
15,CC(C)NCC1CCc2cc(CO)c([N+](=O)[O-])cc2N1 (stereo not given),-0.344%
16,N[C@@H](Cc1cnc[nH]1)C(=O)O,-4.66%
17,N[C@H](CO)C(=O)O,-0.898%
18,C=C1[C@@H]2CC[C@@H](C2)C1(C)C,-3.65%

row,SMILES,max activation
1,Cc1cc(N)c2ccccc2[n+]1CCCCCCCCCC[n+]1c(C)cc(N)c2ccccc21,-11.7%
2,CC(C)C[C@@H](NC(=O)[C@@H](O)[C@H](N)Cc1ccccc1)C(=O)O,-7.87%
3,CC[C@@H](C(=O)[C@@H](C)[C@@H](O)[C@H](C)CCc1ccc(C)c(O)c1C(=O)O)[C@H]1O[C@](CC)([C@H]2CC[C@](O)(CC)[C@H](C)O2)C[C@@H]1C,-6.82%
4,CN[C@@H]1[C@@H](O[C@H]2O[C@H](CO)[C@@H](N)[C@H](O)[C@H]2O)O[C@H]2C[C@@H](N)[C@@H](O[C@H]3[C@H](O)[C@@H](O)[C@H](N)C[C@@H]3N)O[C@@H]2[C@@H]1O,-0.875%
5,CC(C)=CCC/C(C)=C/CC/C(C)=C/CC/C=C(\C)CC/C=C(\C)CCC=C(C)C,-2.04%
6,CC(C)=CCC/C(C)=C/CC/C(C)=C/CC/C(C)=C/CC1=C(C)C(=O)c2ccccc2C1=O,-1.32%
7,CO/N=C(\C(=O)N[C@@H]1C(=O)N2C(C(=O)[O-])=C(C[n+]3ccc(N)n3CCO)CS[C@H]12)c1csc(N)n1,-1.9%
8,CC1(C)C[C@@H]1C(=O)N/C(=C\CCCCSC[C@H](N)C(=O)O)C(=O)O,-4.56% and -1.17%
9,CCCCCCCCCC(=O)NO,-0.53%
10,CC/C(=C(/CC)c1ccc(OP(=O)(O)O)cc1)c1ccc(OP(=O)(O)O)cc1,-1.74%
11,NCC1CCC(C(=O)O)CC1 (stereo not given),-1.27%
12,C=CCN1C(=O)C(CC(C)C)NC1=S (stereo not given),12.3%
13,Cc1ccc(C(C)(C)c2ccc(C)cc2)cc1,-4.5%
14,O=C(O)[C@@H]1C[C@H](CP(=O)(O)O)CCN1,-5.85%
15,CC[C@@H](C)[C@H](N)C(=O)O,-3.95%
16,CCC(=O)OC(OP(=O)(CCCCc1ccccc1)CC(=O)N1C[C@H](C2CCCCC2)C[C@H]1C(=O)O)C(C)C (stereo not given in full),-3.49%
17,C[N+](C)(C)CCOP(=O)(O)OP(=O)([O-])OC[C@H]1O[C@@H](n2ccc(N)nc2=O)[C@H](O)[C@@H]1O,-1.05%
